PubChem BioAssay AID588458 (Sanford-Burnham Center for Chemical Genomics, 2011)
The whole screen tested about 360,000 compounds, of which about 3,000 (0.83%) were called active. No stated cut-off is given here; in the data, active means inhibition above about 50%; inactive means the rest. Many of the other results were omitted from the sample, so actives are more common in it than they were.

The compounds below were run against DNA (cytosine-5)-methyltransferase 1 (Homo sapiens) (UniProt P26358) (assay: inhibition of DNA methyltransferase DNMT1 – biochemical, molecular beacon, fluorescence, HinP1I cleavage, uHTS, primary screen (AID 588458)). Settings: at 10 µM, active compounds read high.
DNA (cytosine-5)-methyltransferase 1 (Homo sapiens), sequence (P26358 504-1616 limits assumed): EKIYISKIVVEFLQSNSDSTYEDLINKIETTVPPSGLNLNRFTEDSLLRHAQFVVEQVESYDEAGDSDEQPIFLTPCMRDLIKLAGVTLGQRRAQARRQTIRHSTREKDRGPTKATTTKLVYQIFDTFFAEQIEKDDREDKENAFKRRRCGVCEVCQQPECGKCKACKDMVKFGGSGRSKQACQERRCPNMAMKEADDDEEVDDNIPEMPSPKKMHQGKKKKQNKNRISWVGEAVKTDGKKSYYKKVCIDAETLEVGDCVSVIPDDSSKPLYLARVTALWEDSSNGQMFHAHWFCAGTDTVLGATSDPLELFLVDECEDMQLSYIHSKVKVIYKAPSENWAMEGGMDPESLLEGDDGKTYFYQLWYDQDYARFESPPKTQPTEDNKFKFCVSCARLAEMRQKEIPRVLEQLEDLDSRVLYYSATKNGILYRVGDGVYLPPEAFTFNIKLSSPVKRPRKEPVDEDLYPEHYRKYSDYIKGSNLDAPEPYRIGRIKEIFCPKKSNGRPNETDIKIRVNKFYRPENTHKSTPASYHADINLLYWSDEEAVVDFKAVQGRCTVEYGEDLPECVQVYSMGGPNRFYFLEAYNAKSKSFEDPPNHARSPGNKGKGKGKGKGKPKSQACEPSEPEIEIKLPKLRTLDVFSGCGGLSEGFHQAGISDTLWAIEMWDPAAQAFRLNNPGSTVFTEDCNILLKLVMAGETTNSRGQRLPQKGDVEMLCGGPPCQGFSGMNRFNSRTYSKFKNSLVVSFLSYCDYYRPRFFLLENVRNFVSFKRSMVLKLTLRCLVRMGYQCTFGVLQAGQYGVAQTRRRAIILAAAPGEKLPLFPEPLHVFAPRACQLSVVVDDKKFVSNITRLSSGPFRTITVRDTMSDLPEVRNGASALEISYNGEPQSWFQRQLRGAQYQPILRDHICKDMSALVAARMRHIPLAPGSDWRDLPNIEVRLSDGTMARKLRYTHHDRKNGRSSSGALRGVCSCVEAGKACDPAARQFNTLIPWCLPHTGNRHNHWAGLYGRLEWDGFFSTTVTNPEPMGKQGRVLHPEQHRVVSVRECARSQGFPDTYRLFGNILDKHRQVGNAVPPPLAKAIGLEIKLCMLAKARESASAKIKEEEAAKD

Inhibition (reported as % activation of signal), active:
Cc1ccc(OCC(=O)Nc2ccc(-c3nnc(-c4ccco4)o3)cc2)cc1 56%
Cc1ccc(-c2nnc(-c3ccc(NC(=O)c4cccs4)cc3)o2)cc1 62.6%
Cc1ccc(N=C2NC(=O)/C(=C/C=C/c3ccco3)S2)cc1C 71.1%
COc1ccc(CC(=O)Nc2ccc(-c3nnc(-c4ccccc4)o3)cc2)cc1 63.9%
CCOc1ccccc1/C=c1\sc2nc(-c3ccco3)nn2c1=O 93.3%
c1ccc2cc3c(NCCN4CCOCC4)ccnc3cc2c1 54.4%
COc1ccc(OC)c(NC(=O)c2cc(-c3cc(F)ccc3OCC3CCCO3)n[nH]2)c1 (configuration not stated) 105%
COc1cc(-c2nnc(NC(=O)CS(=O)(=O)c3ccc(Cl)cc3)o2)cc(OC)c1OC 64.7%
Cc1cc2nc(-c3ccco3)c(Cc3cccc(F)c3)n2c(C)c1Br 56.4%

Inhibition (reported as % activation of signal), inactive:
COc1cccc(N2CCN(C(=O)C3CCCN(S(=O)(=O)c4cnc[nH]4)C3)CC2)c1 (configuration not stated) -15.4%
CC1CCN(C2=NC(=O)/C(=C/c3cn[nH]c3-c3ccccc3)S2)CC1 -3.21%
CC(C)(C)NC(=O)COC(=O)c1cc(Cl)ccc1[N+](=O)[O-] 6.7%
CCN1CC=C2C(C#N)=C(N)C(C#N)(C#N)[C@H](c3ccoc3)[C@H]2C1 0.41%
CN(Cc1ccccc1)C(=O)CCC1CCN(C(=O)c2ccco2)CC1 0.12%
CN=C1C=C/C(=N/N=c2\ccn(O)cc2C)C=C1C -3.81%
COc1cc2c(cc1O)C(SC)=NC(C)(C)C2 0.55%
C=CCC[C@H](Cc1ccc(F)cc1)C(=O)OC[C@@H](Cc1c[nH]c2ccccc12)NC(=O)[C@H](CC=C)CC(=O)N[C@H](CO)Cc1ccccc1 4.02%
Cc1nn(C)cc1CNC(=O)Nc1ccc(Cl)cc1 -5.06%
CC(C)Cc1nc(Cl)c(C#N)c2c1CCC2 3.27%
COc1ccc(NS(=O)(=O)c2ccc(C)c(C(=O)N(C)Cc3ccc(OC)cc3OC)c2)cc1 -0.59%
Cn1cc(C2OC(=O)c3ccccc32)c2ccccc21 (configuration not stated) 1.23%
COc1cccc2cc(C(C)N(CCCN3CCOCC3)C(=O)Nc3ccc(Cl)cc3)oc12 (configuration not stated) 0.19%
C/C(=N\Nc1ccccc1)c1cccs1 -15%
Cc1ccc2nc(SC(C)C(=O)NCc3ccco3)[nH]c2c1 (configuration not stated) -2.41%
O=C(Nc1ccc2ccccc2c1)Nc1ccc2snnc2c1 -8.95%
CC1(C(=O)NS(=O)(=O)c2ccccc2)CCN1C(=O)Cc1ccc(-c2ccccc2)cc1 (configuration not stated) 3.68%
COc1cc(/C=N/N=C(\N)c2nonc2N)cc(OC)c1OC -0.45%
Nc1nc2c(ncn2[C@@H]2O[C@H](CNS(=O)(=O)N3CCc4ccccc4C3)[C@@H](O)[C@H]2O)c(=O)[nH]1 0.15%
COc1cc(OC)cc(-c2sc3ccc(OC)cc3c2-c2ccc3cc[nH]c3c2)c1 -17.8%
CC1=C(C(=O)N2CCOCC2)CC(CC(=O)NCCCN(C)C)C(=O)N1Cc1ccc(C(C)(C)C)cc1 (configuration not stated) 2.88%
O=C(/C=C/c1cnc2ccccc2n1)NC1CCCCCC1 -5.96%
COc1cc(NC(=S)NNC(=O)CC(C)C)c(OC)cc1Cl -0.35%
CC(C(=O)Nc1ccc(O)c(C(=O)O)c1)N1C(=O)/C(=C/c2cccs2)SC1=S (configuration not stated) -9.71%
O=C(NNC(=O)c1ccc(Cl)nc1)c1ccc(Br)cc1 5.15%
CC(=O)c1ccc(Nc2nc(C(N)c3ccccc3Cl)cs2)cc1 (configuration not stated) -17.7%
CC(C)N(C(=O)CSc1nnc(NC2CC2)s1)c1ccccc1 -1.85%
O=C(COC(=O)Cc1ccc(Cl)cc1Cl)NCc1ccco1 -2.23%
O=C(CCC(=O)N/N=C/c1ccc(Br)o1)N/N=C/c1ccc(Br)o1 17%
CC1CCC(C(C)C)C(=O)/C1=C\c1ccc(NC(=O)CCC(=O)O)cc1 (configuration not stated) 0.83%
CCCn1nnnc1NCc1ccc(CC)cc1 0.45%
CCCOc1ccc(F)cc1-c1cc(C(=O)Nc2ccc(F)cc2)[nH]n1 -1.3%
CC1CCN(C(=O)C2CCN(S(=O)(=O)N3CCC4(CC3)OCCO4)CC2)CC1 1.13%
COc1ccccc1OC(C)C(=O)Nc1ccc(S(=O)(=O)Nc2nccs2)cc1 (configuration not stated) 0.4%
CCC(=O)Nc1ccc(-c2ccc(N3CCCCC3)nn2)cc1 -8.26%
O=C(NCCN1CCOCC1)c1cc(Sc2cccc(Cl)c2)nc2ccccc12 -4.33%
Cc1n[nH]c(=O)nc1N/N=C/c1cccs1 3.53%
CC(=O)Nc1ccc(NC(=O)CCCNC(=O)c2ccc(Cl)cc2)cc1 -1.09%
